Results taken from PubChem BioAssay (NCATS).
Results filed as inconclusive are left out. Unmarked numbers belong to inactive results. The call rests on the fitted dose curve; in most records, active means well fitted curve in the direction sought with a large enough effect in the signal ratio (not every such curve was filed as active); inconclusive means small, poorly fitted or top-dose-only effect, or effect the other way, or a change in a side signal; inactive means no such curve, though single readings can be large or run the other way; the % refers to the signal ratio.

target: Tyrosine-protein phosphatase non-receptor type substrate 1 (Homo sapiens) + Leukocyte surface antigen CD47 (Homo sapiens) (UniProt P78324+Q08722); experiment: CD47-SIRPalpha protein protein interaction - HTRF assay qHTS validation (AID 1347058); settings: TR-FRET HTRF CD47-His / biotin-SIRPalpha binding, ratio 665/615; series mostly up to 38.3 µM; activity change, negative = inhibition: at the top concentration; further: 0% is about no effect
Description: SIRPalpha is a myeloid cell expressed immunomodulatory receptor that binds the tumor expressed immune checkpoint CD47. Therapeutic disruption of this interaction leads to immune-mediated tumor rejection. This assay was used to quantitate CD47-SIRPalpha binding biochemically and evaluate chemical libraries for novel CD47-SIRPalpha inhibitors. To recapitulate the biological interaction of CD47 and SIRPalpha, we designed expression constructs to produce their recombinant, soluble, extracellular interaction domains. CD47 was produced with an N-terminal 6His tag. SIRPalpha was produced with an N-terminal Avi-Tag for site-specific biotin incorporation. The CD47-SIRPalpha interaction was measured by TR-FRET using affinity tag linked reagents (anti-6His-Eu donor and streptavidin-XL665 acceptor). SIRPalpha without biotin incorporation was used as a positive control inhibitor.
SEQUENCE No. (e.g., 1, 2, 3, etc.); […] (e.g., Cells, Incubation, Reagent, etc.); VALUE and DESCRIPTION.
1a. Reagent. 3 uL CD47-His (12.5 nM) and Anti-His Eu Donor reagent (0.7 nM) added to respective wells in Assay buffer; white/solid bottom high base, med bind 1536-well plates (Greiner 789075)
1b. Reagent. 2 uL Assay buffer negative control for background fluorescence
2. Reagent. 23 nL library compounds (7-pt, 1:4 intraplate titration series) or DMSO control transferred by Pin Tool
3. Centrifuge. Centrifuge plate for 30 s at 1000 RPM
4. Incubation.#Incubate reagents at room temperature for 30 min, protected from light
5. Reagent. 2 uL SIRPalpha-biotin (100 nM) in Assay buffer
6. Incubation.#Incubate reagents at room temperature for 30 min, protected from light
7. Reagent. 1 uL SAV-XL665 (85 nM) acceptor reagent added to respective wells
8. Centrifuge. Centrifuge plate for 30 s at 1000 RPM
9. Incubation. Incubate reagents at room temperature for 30 min, protected from light
10. Detector. Measure Top TR-FRET on EnVision (Eu/APC filter set); calculate ratio Ch1/Ch2
1. Assay buffer composition.#Phosphate buffered saline (PBS; 10 mM Phosphate, 137 mM NaCl, and 2.7 mM KCl; pH 7.4), 0.05% IGEPAL CA-630
2. 23nL of […] library compounds (7 plates) or DMSO vehicle control transferred to 9 Greiner white/solid bottom high base, TC plates in 7 interplate 1:5 titrations (see Yasgar, A. et al. 2008) with Pintool. Two of the 9 plates are DMSO-only in compound field at beginning and end of compound library-treated plates.
10. Detector settings#Mirror = LANCE/DELFIA Dual Enh; Ex. Filter = UV2[TRF] 320; Em. Filter = APC 665; 2nd Em. Filter = Europium 615; Measurement h = 6.5; Ex. light (%) = 100; Delay = […]; Window t = 100 us; No. Seq. windows = 1; Time between flashes = 2000us; No. of flashes = 100; No. of flashes for 2nd detector = 100; Calculation: "Ratio Ch1/Ch2"

Sequence of Tyrosine-protein phosphatase non-receptor type substrate 1 (Homo sapiens) + Leukocyte surface antigen CD47 (Homo sapiens) (P78324 whole entry, looked up): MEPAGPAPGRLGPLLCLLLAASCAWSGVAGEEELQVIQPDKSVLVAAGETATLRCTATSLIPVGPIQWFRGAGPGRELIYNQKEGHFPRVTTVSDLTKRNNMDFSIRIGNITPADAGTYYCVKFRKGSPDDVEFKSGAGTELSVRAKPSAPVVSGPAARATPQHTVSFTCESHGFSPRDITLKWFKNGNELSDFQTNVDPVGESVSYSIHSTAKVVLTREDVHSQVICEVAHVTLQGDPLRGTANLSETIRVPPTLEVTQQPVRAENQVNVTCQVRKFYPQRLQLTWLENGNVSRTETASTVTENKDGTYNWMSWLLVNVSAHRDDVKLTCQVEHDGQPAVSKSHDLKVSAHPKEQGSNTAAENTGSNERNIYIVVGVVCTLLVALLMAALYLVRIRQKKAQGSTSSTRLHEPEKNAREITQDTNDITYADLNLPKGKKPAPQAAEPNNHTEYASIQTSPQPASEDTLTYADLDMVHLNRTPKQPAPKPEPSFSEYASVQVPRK
Sequence of Tyrosine-protein phosphatase non-receptor type substrate 1 (Homo sapiens) + Leukocyte surface antigen CD47 (Homo sapiens) (Q08722 whole entry, looked up): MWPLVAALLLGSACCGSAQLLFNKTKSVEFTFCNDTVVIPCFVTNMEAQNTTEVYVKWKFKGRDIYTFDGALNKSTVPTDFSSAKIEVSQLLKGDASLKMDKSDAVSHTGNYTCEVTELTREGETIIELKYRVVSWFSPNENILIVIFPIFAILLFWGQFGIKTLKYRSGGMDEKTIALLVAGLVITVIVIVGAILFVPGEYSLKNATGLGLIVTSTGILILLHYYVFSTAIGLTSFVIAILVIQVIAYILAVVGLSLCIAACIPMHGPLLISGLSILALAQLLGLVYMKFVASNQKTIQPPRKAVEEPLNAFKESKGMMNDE

SMILES	activity change, negative = inhibition [%]
C[N+]1(CCCCC[N+]2(C)CCCC2)CCCC1	0.952
CCCn1c(=O)[nH]c(=O)c2[nH]cnc21	-0.999
O=C(O)c1cc2cc(Cc3cccnc3)ccc2o1	-5.92
CC(=O)O[C@H]1C[C@@H]2CC[C@@H]3[C@H](CC[C@@]4(C)[C@H]3C[C@H]([N+]3(C)CCCCC3)[C@@H]4OC(C)=O)[C@@]2(C)C[C@@H]1[N+]1(C)CCCCC1	-0.267
CC(C)COC(=O)OCN1C(=O)CN(CCN2CC(=O)N(COC(=O)OCC(C)C)C(=O)C2)CC1=O	-1.32
CNCCC=C1c2ccccc2CCc2ccccc21	-1.82
CNCCC(Oc1ccccc1C)c1ccccc1 (stereo not given)	-2.13
N[C@@H](Cc1cnc[nH]1)C(=O)O	-2.47
C1CCc2nnnn2CC1	-3.25
Oc1ccc(O)cc1	14.3
CN1C2CCC1CC(OC(=O)c1c[nH]c3ccccc13)C2 (stereo not given)	-1.25
C[C@@H]1C(=O)NC2=Nc3cccc(Cl)c3CN21	0.109
N[C@H](CO)C(=O)O	-11.7
COc1cc2c(cc1O)CC[C@@H]1[C@@H]2CC[C@]2(C)[C@@H](O)CC[C@@H]12	-0.346
CC(CCc1ccccc1)NCC(O)c1ccc(O)c(C(N)=O)c1 (stereo not given)	2.96
O=C1CCC(c2ccc(-n3ccnc3)cc2)=NN1	-1.85
CCCC1O[C@@H]2C[C@H]3[C@@H]4CCC5=CC(=O)C=C[C@]5(C)[C@H]4[C@@H](O)C[C@]3(C)[C@]2(C(=O)CO)O1 (stereo not given in full)	0.21
CC[C@H](C)C(=O)O[C@H]1CCC=C2C=C[C@H](C)[C@H](CC[C@@H]3C[C@@H](O)CC(=O)O3)[C@H]21	0.138
Nc1cc(Cl)c(NC2=NCCN2)c(Cl)c1	-1.53
CC1(C)CCC(NC(=O)[C@@H](N)CCC(=O)O)CC1	6.66
